Source: the supplement of paper PMC4723716
± gives the uncertainty stated by the source. In all, about 9,900 compounds were measured (“viability index relative to DMSO control”: median about 1, lowest 2% from about 0.85 on). This is one part of a sample in which the lowest values are shown more often than they occur.

System: Plasmodium falciparum NF54 stage V gametocytes
Assay: viability index relative to DMSO control (fraction); higher = less gametocyte killing
Conditions: 2.5 µM, incubation time: 72 h
In short: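 Gametocytes (P. falciparum NF54, stage V) were treated with compound at 2.5 µM for 72 hr at 37°C in low oxygen, in serum-free medium at 0.75% gametocytemia and 1.25% hematocrit. Counts of 20–70 µm2 red particles, taken from one field per well after MitoTracker Red CMXRos with saponin, were divided by the plate mean of solvent-only wells. This ratio is the viability index.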

[1] = library set: Broad Institute DOS
[2] = library set: Broad Institute Blood Stage

| Structure (SMILES) | viability index [1] | viability index [2] |
| --- | --- | --- |
| C[C@@H]1CN([C@H](C)CO)C(=O)c2ccccc2-c2ccccc2CO[C@@H]1CN(C)C(=O)c1cc(Cl)cc(Cl)c1 | 0.8517 ± 0.003 |  |
| O=C(C[C@H]1CC[C@@H]2[C@H](COC[C@@H](O)CN2CCc2ccccc2)O1)NCCCN1CCOCC1 | 1.07 ± 0.054 |  |
| O=C(Nc1cccc(F)c1)N1CCCCN2[C@H](C1)[C@H](c1ccc(C#Cc3cccnc3)cc1)[C@@H]2CO | 0.836 ± 0.036 |  |
| O=C(C[C@H]1CC[C@H](NC(=O)C2CC2)[C@H](CO)O1)Nc1ccccc1 | 0.992 ± 0.033 |  |
| CN1C(=O)c2cc(NC(=O)c3ccc(F)c(F)c3)ccc2OC[C@H]2O[C@@H](CC(=O)N3CCCCC3)CC[C@H]21 | 1.1 ± 0.0047 |  |
| O=C(C[C@@H]1CC[C@@H]2[C@H](COC[C@H](O)CN2Cc2ccc(C(F)(F)F)cc2)O1)N1CCc2ccccc2C1 | 1.078 ± 0.0039 |  |
| COC(=O)C[C@@H]1C[C@@H]2c3cc(NC(=O)c4ccc5c(c4)OCO5)ccc3O[C@@H]2[C@H](CO)O1 | 0.991 ± 0.033 |  |
| O=C(C[C@@H]1C=C[C@@H](NC(=O)C2CCC2)[C@@H](CO)O1)NC1CCCCC1 | 1.16 ± 0.096 |  |
| C[C@@H]1CN([C@@H](C)CO)C(=O)c2cccc(NS(C)(=O)=O)c2O[C@H]1CN(C)Cc1ccc(-c2ccccc2)cc1 | 1.01 ± 0.029 |  |
| COc1cccc(-c2ccc3n(c2=O)C[C@@H]2[C@@H](CO)[C@H](C(=O)N(C)C)[C@H]3N2C(=O)c2ccccn2)c1 | 1.04 ± 0.017 |  |
| Cc1noc(C)c1NC(=O)Nc1ccc2c(c1)C(=O)N([C@@H](C)CO)C[C@@H](C)[C@@H](CN(C)Cc1ccc3c(c1)OCO3)OCCCC[C@@H](C)O2 | 1.15 ± 0.058 |  |
| COc1ccccc1S(=O)(=O)N1[C@@H]2CNC[C@H]1[C@@H]2c1ccc(-c2ccncc2)cc1 | 1.06 ± 0.032 |  |
| CCCNC(=O)N(C)C[C@H]1Oc2ncc(C#CC3CCCCC3)cc2C(=O)N([C@@H](C)CO)C[C@@H]1C | 0.929 ± 0.067 |  |
| Cc1ccccc1S(=O)(=O)N1C[C@@H]2N[C@H](C1)[C@H]2c1ccc(-c2cccc(C#N)c2)cc1 | 1.03 ± 0.033 |  |
| COc1ccc(S(=O)(=O)Nc2cccc3c2O[C@@H](CN(C)CC2CCCCC2)[C@H](C)CN([C@H](C)CO)C3=O)cc1 | 0.958 ± 0.094 |  |
| NCC[C@@H]1CC[C@H](NS(=O)(=O)c2ccc(Cl)cc2)[C@H](CO)O1 | 1.08 ± 0.093 |  |
| C[C@@H]1CN([C@@H](C)CO)C(=O)c2c(c3ccccc3n2C)-c2ccccc2CO[C@@H]1CN(C)C(=O)Nc1ccccc1C(F)(F)F | 0.955 ± 0.039 |  |
| CN(C)C(=O)c1cccc(-c2ccc3c(c2)[C@H]2[C@H](CCN2C(=O)c2cnccn2)[C@@H](CO)N3)c1 | 1.16 ± 0.02 |  |
| C[C@@H](NC(=O)C[C@H]1C=C[C@@H](NS(=O)(=O)c2cccc(F)c2)[C@H](CO)O1)c1ccccc1 | 1.17 ± 0.04 |  |
| C[C@H](CO)N1C[C@H](C)[C@@H](CN(C)S(=O)(=O)c2ccc([N+](=O)[O-])cc2)OCc2ccccc2-c2c(n(C)c3ccccc23)C1=O | 0.896 ± 0.046 |  |
| CN1CCN(C(=O)C[C@H]2CC[C@@H]3[C@H](COC[C@@H](O)CN3C(=O)Nc3ccc4c(c3)OCO4)O2)CC1 | 1.05 ± 0.017 |  |
| C[C@@H]1C/C=C/C[C@@H](c2cccc(Cl)c2)NC(=O)[C@@H](Cc2ccccc2)N(C)C(=O)c2ccccc2O1.C[C@@H]1C/C=C\C[C@@H](c2cccc(Cl)c2)NC(=O)[C@@H](Cc2ccccc2)N(C)C(=O)c2ccccc2O1 | 0.812 ± 0.044 |  |
| COc1ccc(S(=O)(=O)Nc2ccc3c(c2)C(=O)N([C@H](C)CO)C[C@H](C)[C@@H](CN(C)S(=O)(=O)c2ccc(Cl)cc2)OCCCC[C@@H](C)O3)cc1 | 1.02 ± 0.05 |  |
| COc1ccc2c3c([C@H](CO)N(C[C@]33CCN(CC3)C(=O)Nc3ccc(F)cc3F)C(=O)Nc3ccc(F)cc3)n(C)c2c1 | 1.04 ± 0.029 |  |

| Structure (SMILES) | viability index [1] | viability index [2] |
| --- | --- | --- |
| O=C(C1CCOCC1)N1[C@@H](CO)[C@@H](c2ccccc2)C12CN(Cc1cccc(Cl)c1)C2 | 1.103 ± 0.0018 |  |
| COc1cccc(S(=O)(=O)N2CCCCN3[C@@H](CO)[C@H](c4ccc(C#CCC(C)C)cc4)[C@@H]3C2)c1 | 1.01 ± 0.053 |  |
| CC(C)CC#Cc1ccc([C@@H]2[C@H](CO)N3CCCCN(C(=O)Nc4ccccc4)C[C@@H]23)cc1 | 0.877 ± 0.053 |  |
| O=C(C1CCOCC1)N1CC(=O)N2[C@H](C1)[C@H](c1ccc(C#CC3CCCCC3)cc1)[C@@H]2CO | 1.03 ± 0.018 |  |
| COc1ccc2c3c([C@H](CO)N(Cc4nccs4)C[C@]33CCN(CC3)C(=O)CN(C)C)n(C)c2c1 | 0.955 ± 0.12 |  |
| CNC(=O)C[C@@H]1CC[C@@H]2[C@@H](COc3ccc(NC(=O)c4ccccc4F)cc3C(=O)N2C)O1 | 1.13 ± 0.083 |  |
| COc1ccc(S(=O)(=O)Nc2ccc3c(c2)C(=O)N([C@H](C)CO)C[C@H](C)[C@@H](CN(C)Cc2ccc(C(F)(F)F)cc2)OCCCC[C@H](C)O3)cc1 | 1.07 ± 0.051 |  |
| N#C[C@H]1[C@@H](c2ccccc2)[C@@H](CO)N1C(=O)c1ccc2c(c1)OCO2 | 1.08 ± 0.022 |  |
| O=C(C[C@@H]1CC[C@H]2NC[C@@H](O)COC[C@@H]2O1)Nc1ccc(-c2ccccc2)cc1 | 0.826 ± 0.077 |  |
| O=C(C[C@H]1CC[C@H]2NC[C@@H](O)COC[C@@H]2O1)Nc1ccc(-c2ccccc2)cc1 | 0.997 ± 0.036 |  |
| O=C(C[C@@H]1CC[C@H]2NC[C@H](O)COC[C@@H]2O1)Nc1nccs1 | 1.04 ± 0.068 |  |
| C/C=C/c1ccc([C@@H]2[C@@H](CO)N3C(=O)CN(S(=O)(=O)c4ccccc4)C[C@@H]23)cc1 | 0.777 ± 0.16 |  |
| C[C@@H]1CN([C@@H](C)CO)C(=O)c2ccccc2-c2ccccc2CO[C@H]1CN(C)C(=O)Nc1cccc(Cl)c1Cl | 0.72 ± 0.16 |  |
| CO[C@H]1CN(C)C(=O)c2ccc(NS(C)(=O)=O)cc2OC[C@H](C)N(CC2CC2)C[C@@H]1C | 1.03 ± 0.087 |  |
| COc1ccc(cc1)S(=O)(=O)N1C[C@@]2(C1)CN([C@@H](CO)c1c2c2ccc(OC)cc2n1C)C(=O)CN(C)C | 0.95 ± 0.059 |  |
| C[C@@H]1CC(=O)NCC/C=C\C[C@H](c2ccc3c(c2)OCO3)NC1=O | 1.059 ± 0.0056 |  |
| COc1cccc(C#Cc2ccc([C@H]3[C@@H](CO)N(C(=O)c4ccccn4)[C@H]3C#N)cc2)c1 | 0.8087 ± 0.0043 |  |
| C[C@H]1CN([C@@H](C)CO)C(=O)c2cccc(NS(C)(=O)=O)c2O[C@@H]1CN(C)Cc1ccc(-c2ccccc2)cc1 | 1 ± 0.078 |  |
| C/C=C/c1ccc2c(c1)O[C@H](CN(C)C(=O)Nc1ccc(OC)cc1)[C@H](C)CN([C@@H](C)CO)S2(=O)=O | 0.988 ± 0.013 |  |
| CC(C)NC(=O)Nc1cccc2c1O[C@H](CN(C)C(=O)Nc1ccccc1)[C@H](C)CN([C@@H](C)CO)C2=O | 0.692 ± 0.19 |  |
| Cc1noc(C)c1S(=O)(=O)Nc1ccc2c(c1)C(=O)N([C@@H](C)CO)C[C@H](C)[C@H](CN(C)Cc1ccc(C(=O)O)cc1)OCCCC[C@H](C)O2 | 1.14 ± 0.051 |  |
| C[C@@H]1C/C=C/C[C@@H](c2ccccc2)NC(=O)[C@H](C)N(C)C(=O)c2ccccc2O1.C[C@@H]1C/C=C\C[C@@H](c2ccccc2)NC(=O)[C@H](C)N(C)C(=O)c2ccccc2O1 | 1 ± 0.069 |  |
| C[C@@H]1CN([C@@H](C)CO)C(=O)c2cccc(NC(=O)C3CCOCC3)c2O[C@@H]1CN(C)C(=O)Nc1cccc2ccccc12 | 0.974 ± 0.06 |  |
| C[C@@H]1CN([C@@H](C)CO)C(=O)c2ccccc2-c2ccccc2CO[C@@H]1CN(C)Cc1ccc(Oc2ccccc2)cc1 | 0.871 ± 0.0091 |  |

| Structure (SMILES) | viability index [1] | viability index [2] |
| --- | --- | --- |
| O=C(Nc1cccc(F)c1)N1CCCCN2[C@H](CO)[C@@H](c3ccc(C#Cc4cccnc4)cc3)[C@H]2C1 | 0.8437 ± 0.0061 |  |
| O=C(c1ccccc1F)N1CC(=O)N2[C@H](CO)[C@H](c3ccc(-c4cccnc4)cc3)[C@H]2C1 |  | 0.742 ± 0.068 |
| Cc1noc(C)c1S(=O)(=O)Nc1ccc2c(c1)CC(=O)N([C@@H](C)CO)C[C@H](C)[C@H](CN(C)Cc1ccc(Oc3ccccc3)cc1)O2 | 0.923 ± 0.045 |  |
| Cc1noc(C)c1NC(=O)N1C[C@@H](O)COC[C@@H]2O[C@H](CC(=O)N3CCc4ccccc4C3)CC[C@H]21 | 1.08 ± 0.11 |  |
| CN(C)C(=O)c1cccc(-c2ccc([C@H]3[C@@H]4CN(Cc5ccccc5F)C[C@H]3N4)cc2)c1 | 1.05 ± 0.084 |  |
| C[C@@H]1CN([C@@H](C)CO)S(=O)(=O)c2ccc(C#Cc3cccc(F)c3)cc2O[C@@H]1CN(C)S(=O)(=O)c1cn(C)cn1 | 0.9512 ± 0.0018 |  |
| C[C@@H]1CN([C@@H](C)CO)C(=O)c2ccccc2-c2ccccc2CO[C@H]1CN(C)C(=O)c1cc(Cl)cc(Cl)c1 | 0.937 ± 0.19 |  |
| COc1ccccc1C#Cc1ccc([C@@H]2[C@@H](CO)N3CCCCN(CCC(F)(F)F)C[C@H]23)cc1 |  | 0.759 ± 0.06 |
| O=C(c1ccc2c(c1)OCO2)N1C[C@@H]2N[C@H](C1)[C@@H]2c1ccc(-c2cncnc2)cc1 | 1.08 ± 0.035 |  |
| COCC#Cc1ccc([C@@H]2[C@@H](CO)N3C(=O)CN(C(=O)Nc4ccccc4F)C[C@@H]23)cc1 | 1.02 ± 0.025 |  |
| O=C(Cc1cccnc1)N1CC(=O)N2[C@H](C1)[C@@H](c1ccc(C#CC3CCCCC3)cc1)[C@@H]2CO | 0.985 ± 0.11 |  |
| C[C@H]1CN([C@@H](C)CO)C(=O)c2cc(NS(=O)(=O)c3cn(C)cn3)ccc2O[C@@H]1CN(C)C(=O)Nc1cccc2ccccc12 | 0.954 ± 0.24 |  |
| C[C@@H]1CN([C@H](C)CO)S(=O)(=O)c2ccc(C#Cc3cccc(F)c3)cc2O[C@@H]1CN(C)S(=O)(=O)c1cn(C)cn1 | 1.01 ± 0.055 |  |
| COCC#Cc1ccc([C@@H]2[C@@H](CO)N3CCCCN(C(=O)NC4CCCC4)C[C@@H]23)cc1 | 1.01 ± 0.02 |  |
| C/C=C/c1ccc([C@H]2[C@@H](CO)N(CC3CCCCC3)[C@@H]2CNC(C)C)cc1 |  | 0.565 ± 0.068 |
| COC(=O)C[C@H]1CC[C@@H]2[C@@H](COc3ccc(NC(=O)Nc4c(C)noc4C)cc3C(=O)N2C)O1 | 0.983 ± 0.14 |  |
| CN(C)C(=O)c1cccc(-c2ccc3c(c2)[C@@H]2[C@@H](CCN2Cc2nccs2)[C@@H](CO)N3)c1 | 0.785 ± 0.07 |  |
| O=C(c1cccnc1)N1CC(=O)N2[C@H](CO)[C@H](c3ccc(-c4ccccc4F)cc3)[C@H]2C1 | 1.04 ± 0.041 |  |
| COc1ccc2c3c([nH]c2c1)[C@H](CO)N(C[C@]31CCN(Cc2cncnc2)CC1)C(=O)CN(C)C | 0.991 ± 0.06 |  |
| C[C@H](CO)N1C[C@H](C)[C@H](CN(C)C(=O)NC2CCCCC2)OCc2ccccc2-c2ccccc2C1=O | 1.03 ± 0.03 |  |
| C[C@H]1CN([C@@H](C)CO)C(=O)c2ccccc2-c2ccccc2CO[C@H]1CN(C)Cc1ccccc1C(F)(F)F | 0.726 ± 0.14 |  |
| C[C@@H]1CCCCO[C@@H](CN(C)S(=O)(=O)c2cn(C)cn2)[C@H](C)CN([C@@H](C)CO)C(=O)c2cc(NC(=O)Nc3cccc4ccccc34)ccc2O1 | 1.02 ± 0.062 |  |
| CN(C)C(=O)c1cccc(-c2ccc3c(c2)[C@H]2[C@H](CCN2C(=O)Cc2ccccc2)[C@@H](CO)N3)c1 | 0.899 ± 0.042 |  |
